Measured values from PubChem BioAssay (NCATS).
Inconclusive results are not listed. The source made the active and inactive calls. Calls come from the whole dose curve; as a rule, active = well fitted curve in the direction sought with a large enough effect; inconclusive = small, poorly fitted or top-dose-only effect, or another doubt; inactive = no such curve, though single readings can be large; an effect the other way counts as inactive or inconclusive.

Experiments:
[1] = biological target: Glutathione peroxidase 1 (Homo sapiens) (UniProt P07203); test: Primary qHTS Assay for Inhibitors of Recombinant Selenoprotein Glutathione Peroxidase 1 (GPX1) (AID 1845191); details: recombinant GPX1, GR-coupled NADPH fluorescence, 15 min; series mostly up to 48.8 µM; note: nearly all actives have a fitted effect of over 65% in size
Chain of Glutathione peroxidase 1 (Homo sapiens) (P07203 whole entry, looked up): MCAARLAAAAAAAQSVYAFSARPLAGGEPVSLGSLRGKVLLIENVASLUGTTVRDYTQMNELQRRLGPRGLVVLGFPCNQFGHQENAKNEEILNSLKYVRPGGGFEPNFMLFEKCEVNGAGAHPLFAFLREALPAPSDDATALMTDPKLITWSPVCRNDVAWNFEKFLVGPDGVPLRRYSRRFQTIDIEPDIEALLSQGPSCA
How it was run: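 GPX1 10 nM, GR 100 nM, GSH 1 mM, NADPH 0.5 mM, CHP 0.5 mM (final). 30-min cpd preincubation, RT. Ex340/Em450 read t=0, t=15 min.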

[2] = biological target: Phospholipid hydroperoxide glutathione peroxidase GPX4 (Homo sapiens) (UniProt P36969); test: Primary qHTS Assay for Inhibitors of Recombinant Selenoprotein Glutathione Peroxidase 4 (GPX4) (AID 1845192); details: recombinant GPX4, GR-coupled NADPH fluorescence, 15 min; series mostly up to 50 µM; note: nearly all actives have a fitted effect of over 65% in size; note: potency is the fitted concentration of half-maximal effect
Chain of Phospholipid hydroperoxide glutathione peroxidase GPX4 (Homo sapiens) (P36969 whole entry, looked up): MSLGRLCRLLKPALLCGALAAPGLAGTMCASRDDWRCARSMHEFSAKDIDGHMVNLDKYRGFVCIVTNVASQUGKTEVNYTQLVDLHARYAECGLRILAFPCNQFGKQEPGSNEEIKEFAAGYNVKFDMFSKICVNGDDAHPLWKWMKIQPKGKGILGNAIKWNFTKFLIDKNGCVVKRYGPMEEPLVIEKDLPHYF
How it was run: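 qHTS, GR-coupled: GPX4 200 nM + cpd 30 min RT → GSH 1 mM, NADPH 0.5 mM, GR 100 nM → CHP 0.5 mM start; fluor 340/450 at t0 and t15 min; no-enzyme wells as control.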

[3] = biological target: Luciferin 4-monooxygenase (Photinus pyralis) (UniProt P08659); test: Primary firefly luciferase (FLuc) qHTS assay for identification of artifact compounds. (AID 1845220); details: purified firefly luciferase, luminescence, 5 min; series mostly up to 54.1 µM; note: nearly all actives have a fitted effect of over 60% in size
How it was run: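 Reaction readout was CCD-imaged luminescence, taken 5 min after adding 10 nM purified firefly enzyme to compound-treated wells holding 10 uM luciferin and ATP in pH 7.6 buffer.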

[4] = Primary fluorescence-based thiol-reactive (MSTI) qHTS assay for identification of artifact compounds. (AID 1845221); details: MSTI thiol-reactivity probe, 1 h; series mostly up to 53.8 µM;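 note: thiol-reactive compounds lower the probe fluorescence signal; nearly all actives have a fitted effect of over 65% in size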
How it was run: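 MSTI probe at 4 uM final in 2% DMSO/PBS pH 7.4; compounds, 1 h at room temperature in dark. Fluorescence Ex/Em 525/598 nm, normalised to Acetyl-MSTI and MSTI, fitted to 4-parameter Hill.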

Measured: Potency

CCN1C[C@]2(COC(=O)c3ccccc3N3C(=O)C[C@H](C)C3=O)CC[C@H](OC)[C@@]34[C@@H]5C[C@H]6[C@H](OC)[C@@H]5[C@](O)(C[C@@H]6OC)[C@](O)([C@@H](OC)[C@H]23)[C@@H]14
inactive: all assays above

COC(=O)C1(C)CCC(=O)C2(C)c3c(O)cc(C(C)C)cc3C(O)C(OC(C)=O)C12 (configuration not stated)
inactive: all assays above

COc1cc(C)[nH]c(=O)c1CNC(=O)c1c(C)n([C@H](C)C2CCOCC2)c2ccccc12
inactive: all assays above

COC(=O)C1(C)CCC(O)C2(C)c3c(O)cc(C(C)C)cc3C(O)C(OC(C)=O)C12 (configuration not stated)
inactive: all assays above

CC12CCC3C(CCC4(O)CC(O)CCC34C=O)C1(O)CCC2C1=CC(=O)OC1 (configuration not stated)
inactive: [1] | [3] | [4]

O=C(N1CCOCC1)N1CCN(c2ccc(Cl)cc2)CC1
inactive: all assays above

CN1C(=O)N(c2ccc(C#N)c(C(F)(F)F)c2)C(=O)[C@]1(CO)c1ccccc1
inactive: [1] | [3] | [4]

Oc1ccc2c3c1O[C@H]1[C@H](N(CCCl)CCCl)CC[C@@]4(O)[C@@H](C2)N(CC2CC2)CC[C@]314
inactive: [1] inactive [at 9.52 µM] | [3] inactive [at 11.6 µM]

CC(C)C1(OO)C=C2C(=O)CC3C(C)(C(=O)O)CCCC3(C)C2CC1 (configuration not stated)
inactive: [1] | [3] | [4]

C/C=C(\C)C(=O)OC1CC2C(C)(C)OC(=O)CC(OC(C)=O)C2(C)C2CC(OC(=O)C(C)C)C3(C)C(c4ccoc4)CC4OC43C12C (configuration not stated)
inactive: all assays above

CC(=O)O[C@H]1C[C@@H](OC(C)=O)C(C)(C)C2C[C@@H](O)[C@]3(C)C(CC[C@@]4(C)[C@H](C5=CC(=O)OC5O)C[C@H]5O[C@]543)[C@]21C (some centres not stated)
inactive: [1] | [3]

CCN1C[C@]2(OC(=O)c3ccccc3NC(C)=O)CC[C@H](OC)[C@@]34[C@@H]2C[C@@H]([C@@H]13)[C@@]1(O)C[C@H](OC)[C@H]2C[C@@H]4[C@]1(O)[C@H]2OC
inactive: [1] | [3]

CC[C@H](C)[C@H]1O[C@]2(C=C[C@@H]1C)C[C@@H]1C[C@@H](C/C=C(\C)[C@@H](O[C@H]3C[C@H](OC)[C@@H](O[C@H]4C[C@H](OC)[C@@H](O)[C@H](C)O4)[C@H](C)O3)[C@@H](C)/C=C/C=C3\CO[C@@H]4[C@H](O)C(C)=C[C@@H](C(=O)O1)[C@]34O)O2
active: [2] 5.01 µM

CC[C@H]1CN2CC[C@H]1C[C@H]2[C@H](O)c1ccnc2ccc(OC)cc12
inactive: all assays above

CC(N)Cc1c[nH]c2ccccc12 (configuration not stated)
inactive: all assays above

CCC(C)(OC(C)=O)C(=O)O[C@H]1[C@H](OC(C)=O)C[C@@H]2[C@@](C)([C@@H]3C[C@H]4C=CO[C@H]4O3)[C@H](C)C[C@H](OC(C)=O)[C@@]2(COC(C)=O)[C@@]12CO2 (some centres not stated)
inactive: [1] | [3] | [4]

C[C@@]12C[C@@H](c3ccoc3)OC(=O)C1CC[C@]1(C)[C@H]2[C@H]2C=C[C@]1(O)C(=O)O2 (some centres not stated)
inactive: [1] | [3] | [4]

CCc1c(C(=O)C(N)=O)c2c(OCC(=O)OC)cccc2n1Cc1ccccc1
inactive: all assays above

C=C[C@H]1CN2CC[C@H]1C[C@@H]2[C@@H](O)c1ccnc2ccccc12
inactive: [1] | [3] | [4]

CN[C@H]1[C@H](O)[C@H](O[C@@H]2[C@@H](O)[C@H](O[C@H]3O[C@H]([C@H](C)O)[C@@H](O)[C@H](O)[C@H]3N)[C@@H](N)C[C@H]2N)OC[C@@]1(C)O
inactive: [1] | [3]

CN(C(=O)Cc1ccccc1)C(CN1CCCC1)c1ccccc1 (configuration not stated)
inactive: [2] | [3] | [4]

COC1CC(O[C@H]2CC[C@]3(C=O)C4CC[C@]5(C)[C@@H](C6=CC(=O)OC6)CC[C@]5(O)[C@@H]4CC[C@]3(O)C2)OC(C)C1O[C@@H]1O[C@H](CO)[C@@H](O)[C@H](O)[C@H]1O (some centres not stated)
inactive: [1] | [3]

CCN1CC2(COC)C3[C@@H](OC)C4C1C3(C1C[C@]3(O)[C@H](OC(=O)c5ccccc5)C1[C@]4(OC(C)=O)[C@@H](O)[C@@H]3OC)[C@H](OC)C[C@H]2O (some centres not stated)
inactive: all assays above
